SARS PLP yeast = SARS-CoV PLP inhibition in yeast; S. cerevisiae expressing SARS-CoV PLpro, growth rescue; Potency, µM (doses to about 32.9 µM), for inactives: top-dose activity, positive = growth rescue, usual class: activators; 330,000 compounds, 0.19% hits; AID 485353; calls by dose curve; also: 0% is about no effect; nearly all actives have a fitted effect of over 55% in size
AMA1-RON2 inh = AMA1-RON2 (P. falciparum) interaction inhibition; AlphaScreen AMA1-biotinylated RON2 peptide binding; Potency, µM (series often up to 58.2 µM), without a hit: at the top dose activity change, negative = inhibition, usual class: inhibitors; 360,000 compounds, 0.2% hits; AID 720542;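 also: 0% = vehicle wells and -100% = peptide control; nearly all actives have a fitted effect of over 45% in size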
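AMA1 (3D7) with his tag at 25 nM final met compounds first, then biotinylated RON2 peptide at 25 nM; detection used donor plus acceptor beads, 10 µg/mL apiece, read by AlphaScreen after 30 min at room temperature.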
Pf growth 96h = inhibits malaria parasite growth, 96 h; P. falciparum luciferase reporter growth, 96 h; Potency, µM (series often up to 28.7 µM), inactives show at the top dose activity change, negative = inhibition, usual class: inhibitors; 320,000 compounds, 6.9% hits; AID 504834; also: % is scaled to controls: 0 for no effect and ±100 for the full control effect
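Delayed-death screen, second-generation endpoint: infected erythrocytes, 2% hematocrit, 0.05% parasitemia final; 96 hours at 37 C, 5% CO2; luciferase detection reagent; luminescence decrease equals reduced growth.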
Pf growth 48h = P. falciparum growth inhibition at 48 hours (one generation). Potency, µM (series often up to 28.7 µM), without a hit: at the highest dose activity change, negative = inhibition, actives largely listed as inhibitors. P. falciparum luciferase growth in erythrocytes, 48 h. 310,000 compounds, 5.9% hits; also: % is scaled to controls: 0 for no effect and ±100 for the full control effect
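Luminescence readout; reporter = integrated firefly luciferase in P. falciparum. RBC culture at 2% hematocrit, 0.1% parasitemia final, 37 C/5% CO2; decreased signal taken as growth inhibition.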
The depositor's hits bear a star; i = inactive; u = inconclusive; x = no result given; [ ] = another dose, or the depositor's remark. In the library only some 9.4% were active in any assay of this set; here they are far more common. Unless noted, calls follow the shape of the dose curve; as a rule, active = well fitted curve in the direction sought with a large enough effect; inconclusive = small, poorly fitted or top-dose-only effect, or another doubt; inactive = no such curve, though single readings can be large; an effect the other way counts as inactive or inconclusive. Potency is read from the fitted curve at half-maximal effect.

SMILES | SARS PLP yeast | AMA1-RON2 inh | Pf growth 96h | Pf growth 48h
CC(C)NCC(O)COc1cccc2[nH]ccc12 (stereo not drawn) | -1% | x | 0.85µM* | -3%
O=C1c2cccc3cccc(c23)C(=O)N1CC1CCN(CC(O)COCc2ccc3c(c2)OCO3)CC1 (stereo not drawn) | 6% | 5% | u | 9.3µM*
COc1ccc(C)cc1S(=O)(=O)N1CCCC(C(=O)N2CCN(c3ccccc3)CC2)C1 (stereo not drawn) | -2% | -1% | 10µM* | 7.4µM*
Cc1ccc(OCCOC(=O)c2cc(S(=O)(=O)N3CCCCC3)ccc2N2CCOCC2)cc1 | -4% | 4%[11.6 µM] | 13µM* | u
COc1cccc(N2CCN(C(=O)C3C4C=CC5(CN(Cc6ccccc6Cl)C(=O)C35)O4)CC2)c1 (stereo not drawn) | 3% | 2% | u | u
CNC(=O)c1c(NC(=O)c2ccc(N3C(=O)CCC3=O)cc2)sc2c1CCCC2 | -1% | 11% | u | 8%
CCCNC(=O)CSc1ccc(S(=O)(=O)N2CCCC2)cn1 | -6% | 13% | -4% | 13%
CCc1ccccc1NC(=O)CN1CCN(CC(=O)Nc2cc(C)ccc2OC)CC1 | 2% | -1% | -26% | u
CCOC(=O)c1oc2cc(O)c(CC)cc2c(=O)c1-c1cscn1 | 4% | -1% | 28% | 5%
CCOC(=O)[C@]12CCC=C1N(Cc1cccc3ccccc13)C(=O)[C@H](CC(=O)NCc1cccs1)C2 | x | -14% | x | x
O=C(Nc1cccc(S(=O)(=O)NC2=NCCC2)c1)c1cc(-c2ccccn2)nc2ccccc12 | 0% | 31% | 3% | 13%
CO/N=C(/C(=O)N[C@@H]1C(=O)N2C(C(=O)O)=C(C[n+]3ccc(N)n3CCO)CS[C@H]12)c1csc(N)n1 | x | x | 11µM* | -6%
COc1ccc(-c2nc(CN3CCN(C(=O)c4ccco4)CC3)c(C)o2)c(OC)c1C | -1% | 0% | 53% | 7.4µM*
CC(=O)NCc1c(Cl)cccc1-n1cccc1 | 10µM* | 5% | -13% | -5%
C[C@H](O)[C@H](O)[C@H]1CNc2nc(N)[nH]c(=O)c2N1 | x | u | -10% | -2%
COc1ccccc1-c1cc(C(F)(F)F)n2ncc(S(=O)(=O)c3ccccc3)c2n1 | -14% | 8% | u | u
Cc1c(N=Nc2c(O)[nH]c(=S)[nH]c2=O)c(=O)n(-c2ccccc2)n1C | -4% | -33% | u | -16%
O=[N+]([O-])c1cc(/C=N\Nc2ccccn2)ccc1Cl | 0% | -1% | 7.4µM* | 24%
COc1ccccc1CNC(=O)c1ccc(CNc2c(N3CCCC3)c(=O)c2=O)cc1 | -3% | 9% | 4.7µM* | u
COc1ccc(OC)c(C(C(=O)NC2CCCCC2)N(C(=O)c2snc(C(N)=O)c2N)c2ccccc2OC)c1 (stereo not drawn) | 1% | -7% | 0% | 2.6µM*
Cc1cc(C)nc(SCCn2c(N3CCC(C)CC3)nc3c2c(=O)n(C)c(=O)n3C)n1 | 5% | x | 2.3µM* | 42%
CCCS(=O)(=O)c1c(S(=O)(=O)CCC)c2c3ccccc3ccn2c1C(=O)OC | -6% | 0% | 45% | 12µM*
Cc1cc2oc(=O)cc(CSc3nc(N)cc(N)n3)c2cc1C | 15% | -2% | -14% | x
COc1cccc(/C=N/NC(=O)c2[nH]c(C)c(C(=O)N/N=C/c3cccc(OC)c3O)c2C)c1O | u | 28% | x | 9.3µM*
COc1ccc(-n2nc(C(=O)N3CCCCC3)c(C)c(C#N)c2=O)cc1 | -3% | 5% | 15% | -8%
SMILES | SARS PLP yeast | AMA1-RON2 inh | Pf growth 96h | Pf growth 48h
CCCCNC(=O)c1cc2c(=O)n(CC)c3ccccc3c2s1 | 0% | -4% | 6.6µM* | 2%[0.00184 µM]
CCOc1ccc(CCNC(=O)COC(=O)/C=C/c2ccc(OC)c(OC)c2)cc1OCC | 26% | -17% | u | u
COc1ccc(/C=C/C(=O)O)cc1S(=O)(=O)N1CCCC1 | -1% | 18% | 5.9µM* | 0%
COc1ccc(NCC(=O)n2c(C)c(C)c3ccccc32)cc1 | 2% | -15% | -12% | -34%
CCOC(=O)N1CCN(c2nc(-c3ccccc3)c3cc(C)ccc3n2)CC1 | -3% | 45% | u | 10µM*
CC(C)c1ccc(C(C(=O)NC2CCCCC2)N(C(=O)c2csnn2)C2CC2)cc1 (stereo not drawn) | 4% | -4% | 11% | 13µM*
Cc1cc(N2CCC(C)CC2)nc(-n2nc(C)cc2C)n1 | -15% | -1% | x | 0.74µM*
C=Cn1cc[n+](CC(=O)c2ccc(OC)cc2)c1 | -14% | 5% | u | u
CCOc1ccccc1N=C1SC(CC(=O)Nc2ccc(OC)cc2OC)C(=O)N1CCC1=CCCCC1 (stereo not drawn) | 6% | -14% | 4.1µM* | u
COc1cccc(-c2c(-c3cc(OC)cc(OC)c3)n(C)c3ccc(-c4cccc5[nH]ccc45)cc23)c1 | 7% | 0% | u | 1.9µM*
CC(Oc1ccc(Cl)cc1)C(=O)Nc1nccs1 (stereo not drawn) | -29% | 5% | x | 4.1µM*
CC1CCCCN1Cc1ccc(N)cc1 (stereo not drawn) | 12% | 2% | 0.1µM* | -7%
Cc1nn(-c2ccccc2)c(N2CCCC2)c1/C=N/NC(=O)C1CC1 | 3% | -1% | 12µM* | 10µM*
NC(=O)c1c(NC(=O)CN2CCCC2)sc2c1CCCC2 | 2% | 46% | 12µM* | 23%
CCNC(=O)c1ccc(NC(=O)CC2SC(N3CCCCC3)=NC2=O)cc1 (stereo not drawn) | 0% | -10% | 1% | 15%
COc1cccc(CN(Cc2cccnc2)S(=O)(=O)c2ccc(-n3cnnn3)c(C)c2)c1OC | 6% | -7% | x | 12µM*
COc1cccc(C(=O)COC(=O)C2CC(=O)N(c3ccc(Oc4ccccc4OC)cc3)C2)c1 (stereo not drawn) | 0% | -11% | -8% | 6%
O=S(=O)(NCc1cccs1)c1ccc(Cl)s1 | -8% | 1% | 7.4µM* | 2%
Cc1ccc2cc(CN(Cc3ccco3)S(=O)(=O)c3c(C)ccc4nsnc34)c(=O)[nH]c2c1 | -8% | -9% | 4% | u
CCOc1ccc(NC(=O)/C(C#N)=C\c2ccc(N3CCCC3)c(C)c2)cc1 | x | -8% | x | x
CC1Cc2ccccc2N1C(=O)CCNS(=O)(=O)c1cccc2nsnc12 (stereo not drawn) | 2% | -6% | 2.6µM* | -11%
